Bioassay records (PubChem BioAssay)
ANO1 block: blocks the mouse calcium-activated chloride channel TMEM16A. HEK293 TMEM16A/YFP iodide influx fluorescence, ionomycin. normalized B-score (activity score, 25-100; higher = stronger inhibition) at 10 µM. actives 1.2% (n = 310,000);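 active = ratio plate-corrected score three or more library SD toward inhibition, starting fluorescence score within five deviations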;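 note: score derived from kinetic fluorescence span divided by baseline fluorescence per well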
CHT allo act: human CHT allosteric activation; Q9GZV3; CHT-expressing cells, membrane potential dye, choline EC20; hits give high values; LV-AA mutant CHT in HEK293 cells; B-score at 10 µM; actives 0.49% (n = 310,000);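 active = initial fluorescence not abnormally high and integrated response B-score, plate-corrected, over 3 SD above library mean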
ANO1 activ: activators or potentiators of mouse TMEM16A chloride channel. actives 0.3% (n = 340,000). HEK293 TMEM16A/YFP-H148Q/I152L, iodide quench fluorescence; hits give low values. B-score at 10 µM. Q8BHY3;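 active = fluorescence-ratio B-score plate-corrected deviation score at least 3 library SD below zero, with starting fluorescence score within 5 deviations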;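 note: channel opened by trigger with iodide after compound preincubation; score built on the fluorescence ratio of max minus min over baseline; more negative score means more quench and so TMEM16A activation or potentiation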
CHT block: inhibits the human high affinity choline transporter; Q9GZV3; CHT-expressing cells, membrane potential dye, choline response; hits give low values; B-score at 10 µM; actives 0.86% (n = 310,000);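 active = B-score over 3 SD under the library average, and starting fluorescence ratio not unusually high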;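 note: choline stimulus applied at its EC90 after an EC20 pre-addition; B-score computed on integrated fluorescence ratio after choline addition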
TMEM16A reconf: reconfirmed blocker of mouse TMEM16A calcium-activated chloride channel | shares compounds with ANO1 block | HEK293 TMEM16A/YFP-H148Q, iodide quench fluorescence; ionomycin added to raise cell calcium | inhibition, % at 10 µM | actives 39% (n = 2,300);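 active = mean duplicate percent inhibition, scaled so buffer wells are 0 and the reference blocker 100, over three buffer SD above buffer mean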
TMEM16A Ca cntr: calcium mobilization counter-screen hit for TMEM16A inhibitor series; TMEM16A/YFP HEK293, Fluo4 calcium mobilization; AID 652231; calcium response (% of ionomycin), % at 10 µM; actives 2% (n = 2,300); shares compounds with ANO1 block;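 active = duplicate-averaged calcium signal over 20% of the ionomycin maximum, relative to buffer baseline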;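 note: each well's signal is peak minus trough fluorescence divided by its pre-addition baseline; 0% = buffer wells and 100% = ionomycin wells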
YFP-HEK293 quench: parental YFP-HEK293 iodide quench counter-screen activity; ionomycin; AID 652233; 2,300 tested, under 10 active; YFP ratio F(max-min)/F0 at 10 µM; shares compounds with ANO1 block;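 active = yellow fluorescent protein signal ratio exceeding the buffer control mean by over 5 SD of those controls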;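 note: ratio is mean of duplicate wells from kinetic YFP trace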
ClC-1 rat inh: blocks the rat ClC-1 voltage-dependent chloride channel. 2,300 tested, under 10 active. CHO ClC-1-YFP, iodide influx fluorescence quench; iodide control reads 0, buffer control 100. shares compounds with ANO1 block. ratio percent, % at 10 µM;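 active = duplicate-mean ratio percent above the mean of iodide-only control wells, which defines zero, plus 5 of their SD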;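 note: higher percent means stronger block of ClC-1 iodide influx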
* marks the source's active call; other numbers are inactive results. Rows were chosen to be rich in hits. Some 2.4% of all compounds tested hit in one or more screens of this group.

CCN(CC)CCOC(=O)c1cccc2c1-c1ccccc1C2O (configuration not stated) was read as ANO1 block inactive, CHT allo act inactive, ANO1 activ inactive and CHT block inactive.
COC(=O)CCCNC(=O)c1ccc(OC2CCN(CCc3ccccc3)CC2)cc1 was read as ANO1 block inactive, CHT allo act inactive, ANO1 activ inactive and CHT block inactive.
Screening CN1CCCN(C(c2ccccc2)c2ccc(Cl)cc2)CC1 (configuration not stated) returned ANO1 block inactive, CHT allo act inactive, ANO1 activ inactive and CHT block inactive.
Screening COc1cccc(NC(=O)C2CCN(Cc3cnn(-c4ccccc4)c3-n3cccc3)CC2)c1 returned ANO1 block 25*, CHT allo act inactive, ANO1 activ inactive, CHT block inactive, TMEM16A reconf inactive, TMEM16A Ca cntr inactive, YFP-HEK293 quench -1.4 and ClC-1 rat inh -9.
Screening Cc1cccc(OCC(=O)Nc2nc3ccc([N+](=O)[O-])cc3s2)c1 returned ANO1 block 25*, CHT allo act inactive, ANO1 activ inactive, CHT block inactive, TMEM16A reconf inactive, TMEM16A Ca cntr inactive, YFP-HEK293 quench -0.96 and ClC-1 rat inh 2.
`Cc1ccccc1S(=O)(=O)Cc1ccc(C(=O)NC2CC2)o1` gave ANO1 block inactive, CHT allo act inactive, ANO1 activ inactive and CHT block inactive.
COc1cc(C)nc(Oc2ccc(/C=N/O)cc2)n1 was read as ANO1 block inactive, CHT allo act inactive, ANO1 activ inactive and CHT block inactive.
`CC(C)OCCCn1c(=NC(=O)c2ccncc2)c(C#N)cc2c(=O)n3ccccc3nc21` gave ANO1 block 25*, CHT allo act inactive, ANO1 activ inactive, CHT block inactive, TMEM16A reconf inactive, TMEM16A Ca cntr 28%*, YFP-HEK293 quench -1.1 and ClC-1 rat inh -14.
For COc1ccc(C2C(C(=O)N3CCN(c4ccccc4)CC3)c3ccccc3C(=O)N2C)cc1OC (configuration not stated) the results were ANO1 block 100*, CHT allo act inactive, ANO1 activ inactive, CHT block inactive, TMEM16A reconf inactive, TMEM16A Ca cntr inactive, YFP-HEK293 quench -1.1 and ClC-1 rat inh -30.
Screening Cc1ccc(NC(=O)C(C)NS(=O)(=O)c2ccc(F)cc2)cc1C (configuration not stated) returned ANO1 block 25*, CHT allo act inactive, ANO1 activ inactive, CHT block inactive, TMEM16A reconf inactive, TMEM16A Ca cntr inactive, YFP-HEK293 quench -1.3 and ClC-1 rat inh -16.
Screening CCn1c(-c2ccco2)n[nH]c1=S returned ANO1 block inactive, CHT allo act inactive, ANO1 activ inactive and CHT block inactive.
O=C(c1cccc(S(=O)(=O)N2CCc3ccccc32)c1)N1CCc2ccccc2C1 was read as ANO1 activ inactive.
O=C(Nc1ccc(OCC(F)(F)C(F)F)c(C(F)(F)F)c1)c1ccccc1O was read as ANO1 block 100*, CHT allo act inactive, ANO1 activ inactive, CHT block inactive, TMEM16A reconf inactive, TMEM16A Ca cntr inactive, YFP-HEK293 quench -0.78 and ClC-1 rat inh -9.
Screening CCN(CC)S(=O)(=O)c1ccc(NC(=O)c2ccc(N(C)S(C)(=O)=O)cc2)cc1 returned ANO1 block 100*, CHT allo act inactive, ANO1 activ inactive, CHT block inactive, TMEM16A reconf 20%*, TMEM16A Ca cntr inactive, YFP-HEK293 quench -1 and ClC-1 rat inh -13.
For COc1cc(C(=O)OCC(=O)N(C)C)cc(NC(=O)c2ccco2)c1OC the results were ANO1 block 100*, CHT allo act inactive, ANO1 activ inactive, CHT block inactive, TMEM16A reconf inactive, TMEM16A Ca cntr inactive, YFP-HEK293 quench -0.98 and ClC-1 rat inh -8.
Nc1ccc(-c2nc3cc([N+](=O)[O-])ccc3o2)cc1 was read as ANO1 block inactive, CHT allo act inactive, ANO1 activ inactive and CHT block inactive.
For O=C(Cc1ccccc1)Nc1cc(C(=O)c2ccccc2)ccc1N1CCOCC1 the results were ANO1 block 100*, CHT allo act inactive, ANO1 activ inactive, CHT block inactive, TMEM16A reconf inactive, TMEM16A Ca cntr inactive, YFP-HEK293 quench -1.3 and ClC-1 rat inh -8.
`CCOc1cc(/C=N/N=C(/N)c2nonc2N)cc(Br)c1OCc1ccc(Cl)cc1` gave ANO1 block 100*, CHT allo act inactive, ANO1 activ inactive, CHT block inactive, TMEM16A reconf inactive, TMEM16A Ca cntr inactive, YFP-HEK293 quench -1 and ClC-1 rat inh 1.
COc1ccccc1N1CCN(C(c2ccc(Cl)cc2)c2nnnn2C(C)(C)C)CC1 (configuration not stated) was read as ANO1 block 100*, CHT allo act inactive, ANO1 activ inactive, CHT block inactive, TMEM16A reconf inactive, TMEM16A Ca cntr inactive, YFP-HEK293 quench -1.2 and ClC-1 rat inh -22.
For COc1ccc(OC2C(=O)N(Cc3ccc4c(c3)OCO4)C2c2cccs2)cc1 (configuration not stated) the results were ANO1 block 100*, CHT allo act inactive, ANO1 activ inactive, CHT block inactive, TMEM16A reconf 28%*, TMEM16A Ca cntr inactive, YFP-HEK293 quench -0.88 and ClC-1 rat inh -4.
Screening Cc1ccc(Nc2nc3nonc3[nH]c2=O)cc1Cl returned ANO1 block 100*, CHT allo act inactive, ANO1 activ inactive, CHT block inactive, TMEM16A reconf 40%*, TMEM16A Ca cntr inactive, YFP-HEK293 quench -1 and ClC-1 rat inh -23.
Cc1ccc(S(=O)(=O)N(C)c2ccc(OCC(=O)Nc3nc4ccccc4s3)cc2)cc1 was read as ANO1 block inactive, CHT allo act inactive, ANO1 activ inactive, CHT block inactive, TMEM16A reconf inactive, TMEM16A Ca cntr inactive, YFP-HEK293 quench -0.85 and ClC-1 rat inh -16.
Cc1cc(C)nc(SCC(=O)Nc2ccc(N3CCOCC3)c(Cl)c2)n1 was read as ANO1 block 100*, CHT allo act inactive, ANO1 activ inactive, CHT block inactive, TMEM16A reconf inactive, TMEM16A Ca cntr inactive, YFP-HEK293 quench -1.1 and ClC-1 rat inh -15.
